# Laboratory results: ChEMBL document CHEMBL3988442, “University of Dundee, Small-Polar-MMV Screening Library” (2021)
# In all, about 66,000 compounds went through this assay and about 960 (1.5%) showed an effect of 50% or more. This is one part of a sample in which strong results are shown more often than they occur.
# Tested on: Trypanosoma brucei
# Test: Trypanosoma brucei 72 hour study
# Format: functional, organism-based
# Parameters: scale not given: in the data most compounds retested in dose-response had high values
compound,measurement,setting,value
N#CC1(C(=O)N2C[C@H]3CC[C@@H]2CN(Cc2cscn2)C3)CCOCC1,Percent Effect,"30 µM, 30.03 µM",-52.3%
Cc1nn(C)c(C)c1C1CCCN1CC(=O)Nc1nccs1 (configuration not stated),Percent Effect,"30.3 µM, […]",-4.403%
CNC(=O)[C@@H]1C[C@H]2CN(Cc3csc(C)n3)C[C@H]2N1C(C)C.O=C(O)C(F)(F)F.O=C(O)C(F)(F)F,Percent Effect,"30.3 µM, […]",4.031%
Cc1nc(C(=O)N2CCN(c3ccc(Cl)c(Cl)c3)CC2)cs1,Percent Effect,"30.3 µM, […]",12.74%
Cc1nccc([C@H]2C[C@@H]3CCN(S(C)(=O)=O)C[C@H]3O2)n1,Percent Effect,"30.3 µM, […]",-74.86%
Cc1nccc([C@@H]2C[C@@H]3CCN(S(C)(=O)=O)C[C@H]3O2)n1,Percent Effect,"30 µM, 30.03 µM",53.53%
Cc1nccc([C@H]2C[C@@H]3CCN(S(=O)(=O)C4CC4)C[C@H]3O2)n1,Percent Effect,"30.3 µM, […]",-36.22%
CCNC(=O)Nc1ccc(N2CCC(OC)CC2)c(C(F)(F)F)c1,Percent Effect,"30 µM, 30.03 µM",-0.4307%
COc1ccc(CN2CCc3[nH]nc(C(=O)N(C)C)c3C2)cc1.O=C(O)C(F)(F)F,Percent Effect,"30.3 µM, […]",4.36%
COc1ccc(F)c(CN(CCCn2ccnc2)Cc2ccc(C)s2)c1.O=C(O)CC(O)(CC(=O)O)C(=O)O,Percent Effect,"30.3 µM, […]",-24.6%
CN(CC(=O)NC(Cc1ccsc1)c1cccnc1)Cc1cccnc1.Cl (configuration not stated),Percent Effect,"30.3 µM, […]",-0.9311%
CC(C)c1noc(CN(C)C(c2ccc(F)cc2)c2cccnc2)n1 (configuration not stated),Percent Effect,"30 µM, 30.03 µM",70.75%
CC(C)c1nnc(CN(C)C(c2ccc(F)cc2)c2cccnc2)o1 (configuration not stated),Percent Effect,"30 µM, 30.03 µM",-53.44%
CN(Cc1nnc(C2CC2)o1)C(c1ccc(F)cc1)c1cccnc1 (configuration not stated),Percent Effect,"30 µM, 30.03 µM",-93.52%
Cc1noc(NCc2ccc(F)cc2F)n1,Percent Effect,"30.3 µM, […]",72.2%
Cc1noc(NCc2cn(C)nc2-c2cccnc2)n1,Percent Effect,"30 µM, 30.03 µM",-14.18%
Cc1noc(NCc2cn(C)nc2-c2ccncc2)n1,Percent Effect,"30 µM, 30.03 µM",-13.42%
Cc1noc(NCc2cc(F)ccc2F)n1,Percent Effect,"30.3 µM, […]",50.55%
CC(C)(C)c1nnc(NCc2ccc(F)cc2)o1,Percent Effect,"30 µM, 30.03 µM",-100%
Cc1nnc(NCc2ccc(F)cc2)o1,Percent Effect,"30 µM, 30.03 µM",-52.4%
Cc1noc(NCc2ccc(F)cc2)n1,Percent Effect,"30.3 µM, […]",55.37%
Cc1noc(CS(=O)(=O)c2cc(F)ccc2F)n1,Percent Effect,"30.3 µM, […]",-4.369%
COCc1cc(NCc2cc(F)ccc2F)n2nccc2n1,Percent Effect,"30 µM, 30.03 µM",-36.1%
Cc1occc1C(=O)N1CCc2c(CNS(C)(=O)=O)cncc2C1.Cl,Percent Effect,"30.3 µM, […]",-7.203%
CN(C)C[C@]12COC[C@H]1CN(C(=O)Cc1ccc3c(c1)OCO3)C2.O=C(O)C(F)(F)F,Percent Effect,"30 µM, 30.03 µM",24.04%
Cn1ncc2c(NC3CCSC3)nc(-c3ccncc3)nc21 (configuration not stated),Percent Effect,"30.3 µM, […]",38.84%
CC(=O)N1CCN(Cc2cccs2)CC2(CC(=O)N(C)C2)C1.O=C(O)C(F)(F)F (configuration not stated),Percent Effect,"30.3 µM, […]",-45.81%
CN1CC(=O)N(c2ccsc2)CC12CCN(C(=O)c1cccn1C)C2.O=C(O)C(F)(F)F (configuration not stated),Percent Effect,"30 µM, 30.03 µM",-33.31%
Cc1noc([C@@H]2CCO[C@@H]3CCN(Cc4ccc(C)s4)C[C@@H]32)n1.O=C(O)C(F)(F)F,Percent Effect,"30 µM, 30.03 µM",1.711%
O=C(O)C(F)(F)F.O=C(O)c1c(-c2cncnc2)ncc2c1CCN(CC1CCOC1)C2 (configuration not stated),Percent Effect,"30.3 µM, […]",-18.52%
CCn1ncc2c1C(COCC1CC1)CN(c1ccncn1)C2.O=C(O)C(F)(F)F.O=C(O)C(F)(F)F (configuration not stated),Percent Effect,"30 µM, 30.03 µM",-5.077%
O=C1CCCN1C(CNS(=O)(=O)C1CC1)Cc1cccc(F)c1 (configuration not stated),Percent Effect,"30 µM, 30.03 µM",7.214%
COCCN1CCCC(c2nc(C)n3c(C)c(C)sc23)C1 (configuration not stated),Percent Effect,"30.3 µM, […]",-27.06%
Cc1sc2c(C3CCCN(S(C)(=O)=O)C3)nc(C)n2c1C (configuration not stated),Percent Effect,"30.3 µM, […]",73.25%
Cc1sc2c(C3CCCN(C(C)C)C3)nc(C)n2c1C (configuration not stated),Percent Effect,"30.3 µM, […]",-21.43%
O=C(O)C(F)(F)F.c1cncc(CN2Cc3nccn3CC(Cn3cncn3)C2)c1 (configuration not stated),Percent Effect,"30 µM, 30.03 µM",-73.02%
Cc1nnc(C(C)NCC2(c3ccc(F)cc3)CCCCC2)o1 (configuration not stated),Percent Effect,"30.3 µM, […]",9.19%
COc1ccc(C2(CNC(C)c3nnc(C)o3)CCCCC2)cc1 (configuration not stated),Percent Effect,"30.3 µM, […]",100.1%
Cc1cccc(C2(CNC(C)c3nnc(C)o3)CCCC2)c1 (configuration not stated),Percent Effect,"30.3 µM, […]",99.4%
Cc1nnc(C(C)NCC2(c3ccc(Cl)cc3)CCCC2)o1 (configuration not stated),Percent Effect,"30.3 µM, […]",-10.5%
Cc1nnc(C(C)NCC2(c3ccc(Cl)cc3)CCOCC2)o1 (configuration not stated),Percent Effect,"30.3 µM, […]",-12.99%
COc1cccc(C2(CNC(C)c3nnc(C)o3)CCCC2)c1 (configuration not stated),Percent Effect,"30.3 µM, […]",-15.21%
Cc1nccc(CNC(=O)NC(c2ncc(C)s2)C2CC2)n1 (configuration not stated),Percent Effect,"30 µM, 30.03 µM",-69.67%
CN(C)CCOCc1nnc2n1CCN(Cc1ccco1)CC2.O=C(O)C(F)(F)F.O=C(O)C(F)(F)F,Percent Effect,"30.3 µM, […]",-5.145%
CCC1=N[C@@]2(CC[C@@H]3CN(Cc4ccc(C)cc4)C[C@@H]32)C(=O)N1C.O=C(O)C(F)(F)F,Percent Effect,"30.3 µM, […]",-61.95%
O=C(O)C(F)(F)F.O=C1CC2(CCCCN2C(=O)c2ccncc2)CN1CC1CC1 (configuration not stated),Percent Effect,"30.3 µM, […]",-11.8%
O=C(CCn1cncn1)N1CCCC1c1noc(C2CC2)n1 (configuration not stated),Percent Effect,10 µM,-39.57%
COCCN1CCC2(CC1)CC(NC(=O)C1CC1)c1ccccc1O2.O=C(O)C(F)(F)F (configuration not stated),Percent Effect,"30.3 µM, […]",-14.66%
Fc1ccc2[nH]c3c(c2c1)CCN1C(c2ccncc2)N2CCC31CC2 (configuration not stated),Percent Effect,"30.3 µM, […]",100.7%
O=C(N1CCC(OCc2ccccn2)CC1)C1(c2ccc(F)cc2)CC1,Percent Effect,"30 µM, 30.03 µM",-36.15%
CC(=O)NC1CCCc2c1[nH]c1ccc(F)cc21 (configuration not stated),Percent Effect,"30 µM, 30.03 µM",-27.6%
Fc1ccc2[nH]c3c(c2c1)CCN1C(c2ccccn2)N2CCC31CC2 (configuration not stated),Percent Effect,"30.3 µM, […]",100.3%
Fc1ccc2[nH]c(C3CCCN3CCc3ccccn3)nc2c1 (configuration not stated),Percent Effect,"30 µM, 30.03 µM",22.71%
Cc1nc(Nc2ncccn2)cc(C2CCN(CC(C)C)C2)n1 (configuration not stated),Percent Effect,"30.3 µM, […]",4.591%
CN(CCCOc1ccccc1Cl)C(=O)CN1C[C@@H]2CC[C@H](CC1=O)N2,Percent Effect,"30.3 µM, […]",-75.76%
COc1ccccc1-c1ncc(CN2C[C@@H](N(C)C)[C@H](C(C)C)C2)s1,Percent Effect,"30.3 µM, […]",89.3%
COc1ccccc1-c1ncc(CN2CCCC[C@H](N(C)C)C2)s1,Percent Effect,"30.3 µM, […]",40.64%
COc1ccccc1-c1ncc(CN2C[C@H](O)[C@@H](N3CCCC3)C2)s1,Percent Effect,"30.3 µM, […]",20.14%
COc1ccc(C2CCCN2C(=O)NCCCn2ccnc2)cc1 (configuration not stated),Percent Effect,"30.3 µM, […]",-18.05%
Cc1ccccc1C(CNc1ncnc2c1CCNC2)N(C)C (configuration not stated),Percent Effect,"30 µM, 30.03 µM",-30.9%
CC(C)Nc1ncnc2c1CCNCC2,Percent Effect,"30.3 µM, […]",-40.35%
CCOc1ccc(C(C)Nc2ncnc3c2CCNC3)cc1OCC (configuration not stated),Percent Effect,"30.3 µM, […]",2.402%
CC(Nc1ncnc2c1CCNC2)c1ccc(C(C)(C)C)cc1 (configuration not stated),Percent Effect,"30.3 µM, […]",90.36%
CC(Nc1ncnc2c1CCNCC2)c1nc2c(s1)CCCC2 (configuration not stated),Percent Effect,"30 µM, 30.03 µM",6.589%
Cc1cc(C)n(CC(C)Nc2ncnc3c2CCNC3)n1 (configuration not stated),Percent Effect,"30 µM, 30.03 µM",-30.59%
CCCc1ccc(C(C)Nc2ncnc3c2CCNC3)cc1 (configuration not stated),Percent Effect,"30.3 µM, […]",56.69%
CC(Nc1ncnc2c1CCNC2)c1ccc2c(c1)CCCC2 (configuration not stated),Percent Effect,"30.3 µM, […]",100.2%
Cc1ccccc1C(Nc1ncnc2c1CCNC2)c1ccccc1 (configuration not stated),Percent Effect,"30 µM, 30.03 µM",-12.11%
CCNC(c1ccc(F)cc1)c1cccnc1 (configuration not stated),Percent Effect,"30 µM, 30.03 µM",-17.98%
O=C(O)C(F)(F)F.O=C(c1cccs1)N1CC[C@@H](N2CCOCC2)[C@@H]1Cc1ccccc1,Percent Effect,"30 µM, 30.03 µM",16.01%
O=C(O)C(F)(F)F.O=C(O)[C@]12CCCN(CC3CCOC3)C[C@H]1CN(c1ncccn1)C2 (some centres not stated),Percent Effect,"30.3 µM, […]",-92.21%
Cc1cccc(C(=O)N2CCCN(CCCSCC#N)CC2)c1,Percent Effect,"30 µM, 30.03 µM",-25.24%
O=C(O)C(F)(F)F.O=C(c1ccccc1)N1CCC[C@]2(C[C@@H](Oc3ncccc3F)CO2)C1,Percent Effect,"30 µM, 30.03 µM",-46.98%
CC(C)CC(=O)NCCn1nc(C2CCNC2)c2cccnc21.Cl (configuration not stated),Percent Effect,"30.3 µM, […]",2.604%
CC(=O)N1N=C(c2ccco2)OC1C(=O)NCC(C)C (configuration not stated),Percent Effect,"30.3 µM, […]",15.99%
same,Percent Effect,"10 mM, 10 mM as filed; unlikely as a test dose",-43.02%
CC(=O)N1N=C(c2ccco2)OC1C(=O)N(C)CCc1ccccc1 (configuration not stated),Percent Effect,"30.3 µM, […]",-0.7394%
same,Percent Effect,"10 mM, 10 mM as filed; unlikely as a test dose",-39.66%
CC(=O)N1N=C(c2ccco2)OC1C(=O)N(CC(C)C)CC(C)C (configuration not stated),Percent Effect,"30.3 µM, […]",65.41%
same,Percent Effect,"10 mM, 10 mM as filed; unlikely as a test dose",-14.31%
CCCc1nc(N2CCCN(c3ccncc3)CC2)c2cnn(C)c2n1,Percent Effect,"30 µM, 30.03 µM",59.27%
CCCc1nc(N2CCCN(c3ncccn3)CC2)c2cnn(C)c2n1,Percent Effect,"30 µM, 30.03 µM",-12.92%
CCCc1nc(N2CCN(Cc3ccccn3)CC2)c2cnn(C)c2n1,Percent Effect,"30 µM, 30.03 µM",36.81%
CC(=O)N1CCC(n2nccc2-c2cnc(N)nc2)CC1,Percent Effect,"30.3 µM, […]",-9.866%
Cn1ncc2c(N[C@H]3CC[C@@H](N)CC3)nc(C(C)(C)C)nc21,Percent Effect,"30.3 µM, […]",99.86%
Cn1ncc2c(N[C@H]3CCCC[C@@H]3O)nc(C(C)(C)C)nc21,Percent Effect,"30.3 µM, […]",-1.471%
Cn1ncc2c(NC3CCCN(C(=O)C4CC4)C3)nc(C(C)(C)C)nc21 (configuration not stated),Percent Effect,"30 µM, 30.03 µM",43.28%
Cc1cccc(C(=O)N2C[C@@H]3CCN(c4cccnc4)C[C@@H]3C2)c1.O=C(O)C(F)(F)F,Percent Effect,"30 µM, 30.03 µM",1.381%
COCCN1C(=O)CC[C@@H]2[C@H]1CCN2Cc1cccc(C#N)c1.O=C(O)C(F)(F)F,Percent Effect,"30.3 µM, […]",-247.8%
CCCN(Cc1ccccc1O)S(=O)(=O)C(C)CC (configuration not stated),Percent Effect,"30 µM, 30.03 µM",101.6%
CCCN(Cc1ccccc1O)S(=O)(=O)N(C)CC,Percent Effect,"30 µM, 30.03 µM",-50.11%
CCC(C)S(=O)(=O)N(Cc1ccco1)Cc1ccccc1O (configuration not stated),Percent Effect,"30 µM, 30.03 µM",-17.24%
Cl.Nc1ccc(-c2cnc(C3CCCN3)cn2)cn1 (configuration not stated),Percent Effect,"30.3 µM, […]",19.85%
O=C(NCCN1CCCC1)c1cc2c(s1)CCN2c1ncccn1,Percent Effect,"30.3 µM, […]",35.85%
Cc1ccc(N2CCc3sc(C(=O)N4CCOCC4)cc32)nn1,Percent Effect,"30.3 µM, […]",-27.02%
Cc1ccc(N2CCc3sc(C(=O)NCCN4CCCC4)cc32)nn1,Percent Effect,"30.3 µM, […]",54.03%
Cc1cc(C(=O)N2CC[C@H]3[C@H](C[C@@H](CN4CCCC4)N3C)C2)c(C)o1.O=C(O)C(F)(F)F.O=C(O)C(F)(F)F,Percent Effect,"30.3 µM, […]",-13.25%
